From PubChem BioAssay AID2061306 (National Center for Advancing Translational Sciences (NCATS), 2025) come the findings set out here.

Results filed as inconclusive are left out. Active and inactive are the calls of the source. Calls follow the shape of the dose curve; as a rule, active = well fitted inhibition curve with a large enough effect; inconclusive = small, poorly fitted or top-dose-only effect; inactive = flat fitted curve, though single readings scatter.

The nature of the test: Identification of antibody-drug conjugate (ADC) payloads which are substrates of ATP-binding cassette drug efflux transporters: ABCB1-HEK293-pcDNA cell line. Conditions: HEK293 empty-vector (pcDNA) control viability, CellTiter-Glo, 48 h. The source says: Antibody-drug conjugates (ADCs) feature an antibody recognizing a specific protein joined to a potent toxic payload. Numerous antibody-drug conjugates have received FDA approval; however, clinical resistance arises. Resistance mechanisms include decreased expression or mutation of the antibody target, impaired payload release, or increased expression of ATP-binding cassette (ABC) efflux transporters associated with multidrug resistance. We therefore sought to characterize the interaction of ABC multidrug transporters with ADC payloads. We performed a high-throughput screen with 27 common ADC payloads using cells lines expressing ABC transporters P-glycoprotein (P-gp, encoded by ABCB1) or ABCG2 (encoded by ABCG2). Confirmatory assays were also performed using cells transfected to express P-gp, ABCG2, or MRP1 (encoded by ABCC1). Several commonly used ADC payloads were substrates of P-gp, including calicheamicin gamma1, monomethyl auristatin E, DM1, and DM4. All the pyrrolobenzodiazepines tested - SJG136, SGD-1882, SG2057, and SG3199 - were substrates of P-gp, ABCG2, and MRP1. […] These findings highlight the risk of transporter-mediated resistance with certain ADC payloads and underscore the importance of selecting payloads that evade ABC transporter recognition in future ADC development.
HEK-293 cells were transfected with empty vector (pcDNA) or vector containing the human ABCB1 (MDR-19), ABCG2 (R-5), or ABCC1 gene (MRP1) and were maintained in EMEM with 2 mg/mL G418 added to maintain transporter expression. The HeLa derivative KB-3-1 and the P-gp overexpressing KB-8-5-11 subline were maintained in DMEM; KB-8-5-11 additionally received 100 ng/mL colchicine. H460 parental cells were obtained from the Division of Cancer Treatment and Diagnosis Tumor Repository, National Cancer Institute at Frederick, MD and were cultured in RPMI. The ABCG2 expressing subline H460 MX20 was generated by selecting H460 cells in 20 nM mitoxantrone. Media in all cases was supplemented with 10% FBS and 1% penicillin-streptomycin. We explored 27 common ADC payloads, in two orthogonal, paired cell line sets-a drug selected and transfected set for each transporter--to identify substrates of the ABC transporters P-gp and ABCG2. Compounds were sourced from Levena Biopharma (San Diego, CA), Selleck Chem (Houston, TX), ChemieTek (Indianapolis, IN), or Microsource Discovery Systems (Gaylordsville, CT). Screening was performed as previously described. Briefly, cells were plated at a density of 500 cells/well in 1536 well plates with compounds added using a 1536-head pin tool (Kalypsys, San Diego CA). Cells were incubated with cytotoxic drugs and processed with CellTiter Glo reagent (Promega, Madison, WI) to determine viability after 48 hours. […]
As for `COc1cccc2c1C(=O)c1c(O)c3c(c(O)c1C2=O)C[C@@](O)(C(=O)CO)CC3OC1CC(N2CCOC(OC)C2)C(O)C(C)O1` (some centres undefined), the Potency is 1.7 nM (active).

As to `CC[C@@]1(O)C(=O)OCc2c1cc1n(c2=O)Cc2cc3ccccc3nc2-1`, the Potency was 11.8 nM (active).

As to `COc1cc2cc(C(=O)N3C[C@@H](CCl)c4c3cc(O)c3ccccc43)[nH]c2c(OC)c1OC`, the Potency was 1.5 nM (active).

Consider `CC[C@H](C)[C@H](NC(=O)[C@H]1CCCCN1C)C(=O)N(C)[C@H](C[C@@H](OC(C)=O)c1nc(C(=O)N[C@@H](Cc2ccccc2)C[C@H](C)C(=O)O)cs1)C(C)C`, for which the Potency was 1.3 nM (active).
